# Reference: PubChem BioAssay (EPA / NIEHS)
# The source made the active and inactive calls. Rule for the calls: active = hit-call score of the fitted dose curve at least 0.9, where 1 is the maximum; inactive = score below 0.9.
# Columns and labels:
# Conditions in all cases: mRNA level, 48 h; actives raise or lower the signal
# [1] = read-out: adenosine kinase (ADK) gene, ADK (gene 132); test: LTEA_HepaRG_ADK: Life Technologies and Expression Analysis (LTEA) Assay for adenosine kinase (ADK) gene using HepaRG (AID 2283471)
# How it was run: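 HepaRG (human liver), 48 h chemical exposure, 8-pt half-log series, top 100 uM, 0.5% DMSO vehicle. Readout: ADK mRNA by qRT-PCR vs housekeeping genes; bidirectional curve fit relative to DMSO baseline.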
# [2] = read-out: BCL2L11 (gene 10018); test: LTEA_HepaRG_BCL2L11: Life Technologies and Expression Analysis (LTEA) Assay for Bcl-2 (BCL2L11) gene using HepaRG (AID 2283473)
# How it was run: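 Read-out is BCL2L11 transcript level by qRT-PCR, normalized to three housekeeping genes and fitted bidirectionally against 0.5% DMSO vehicle. HepaRG cells received chemicals for 48 h in serum-free induction medium, 100 uM down in half-log dilutions.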
# [3] = read-out: Apolipoprotein A-V (APOA5) gene, APOA5 (gene 116519); test: LTEA_HepaRG_APOA5: Life Technologies and Expression Analysis (LTEA) Assay for Apolipoprotein A-V (APOA5) gene using HepaRG (AID 2283474)
# How it was run: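 Readout is APOA5 transcript level by qRT-PCR on Fluidigm dynamic arrays, normalized to three housekeeping genes. HepaRG cultures received chemicals for 48 h at up to 100 uM (half-log steps, 0.5% DMSO), with gain or loss scored relative to DMSO.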
# [4] = read-out: Apoptosis regulator Bcl-2 (Homo sapiens) (UniProt P10415); test: LTEA_HepaRG_BCL2: Life Technologies and Expression Analysis (LTEA) Assay for Bcl-2 gene using HepaRG (AID 2283475)
# How it was run: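 Each chemical was tested in duplicate on HepaRG cultures held in serum-free induction medium for 48 h, highest concentration 100 uM with half-log dilutions. Transcript levels came from multiplexed qRT-PCR, normalised to housekeeping genes; activity was scored in either direction relative to DMSO.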
# [5] = read-out: Bcl-2 (BID) gene, BID (gene 637); test: LTEA_HepaRG_BID: Life Technologies and Expression Analysis (LTEA) Assay for Bcl-2 (BID) gene using HepaRG (AID 2283476)
# How it was run: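 Assay used HepaRG hepatic cells treated 48 h in serum-free medium with half-log dilutions from 100 uM. Endpoint: BID mRNA, qRT-PCR, normalized to ACTB/GAPDH/POLR2A.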
# [6] = read-out: Caspase-3 (Homo sapiens) (UniProt P42574); test: LTEA_HepaRG_CASP3: Life Technologies and Expression Analysis (LTEA) Assay for cysteine-aspartic acid protease (CASP3) using HepaRG (AID 2283477)
# How it was run: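 Read-out is CASP3 mRNA level by TaqMan qRT-PCR in human HepaRG cells after 48 h chemical exposure. Eight half-log concentrations topping at 100 uM were tested in 0.5% DMSO; gain or loss was fitted relative to DMSO.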
# [7] = read-out: Cytochrome P450 (CYP24A1), CYP24A1 (gene 1591); test: LTEA_HepaRG_CYP24A1: Life Technologies and Expression Analysis (LTEA) Assay for Cytochrome P450 (CYP24A1) using HepaRG (AID 2283478)
# How it was run: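 HepaRG, 48 h chemical exposure, 8-pt half-log CRC from 100 uM, 0.5% DMSO vehicle, duplicates. Endpoint: CYP24A1 mRNA by Fluidigm TaqMan qRT-PCR, normalized ACTB/GAPDH/POLR2A; gain/loss fit vs DMSO.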
# [8] = read-out: Cytochrome P450 (CYP1A2), CYP1A2 (gene 1544); test: LTEA_HepaRG_CYP1A2: Life Technologies and Expression Analysis (LTEA) Assay for Cytochrome P450 (CYP1A2) using HepaRG (AID 2283479)
# How it was run: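 CYP1A2 transcript induction or loss, quantified by Fluidigm qRT-PCR against three housekeeping genes, was fitted bidirectionally against 0.5% DMSO controls. Human HepaRG cells received eight half-log concentrations from 100 uM over 48 h.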
# [9] = read-out: cysteine-aspartic acid protease (CASP8), CASP8 (gene 841); test: LTEA_HepaRG_CASP8: Life Technologies and Expression Analysis (LTEA) Assay for cysteine-aspartic acid protease (CASP8) using HepaRG (AID 2283480)
# How it was run: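 CASP8 transcript measured by TaqMan qRT-PCR with ACTB/GAPDH/POLR2A normalization, after 48 h chemical exposure of HepaRG cells in serum-free induction medium. Eight concentrations, top 100 uM, half-log steps, 0.5% DMSO vehicle; fits in both directions versus DMSO.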
# [10] = read-out: Cytochrome P450 (CYP2B6), CYP2B6 (gene 1555); test: LTEA_HepaRG_CYP2B6: Life Technologies and Expression Analysis (LTEA) Assay for Cytochrome P450 (CYP2B6) using HepaRG (AID 2283481)
# How it was run: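 HepaRG cells plated 48 h, switched to serum-free induction medium, then dosed 48 h (8 points, half-log from 100 uM, 0.5% DMSO). RNA isolated; CYP2B6 expression measured by qRT-PCR; gain or loss fitted relative to DMSO.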
# [11] = read-out: CYP2C8 (gene 1558); test: LTEA_HepaRG_CYP2C8: Life Technologies and Expression Analysis (LTEA) Assay for CYP2C8 using HepaRG (AID 2283483)
# How it was run: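 CYP2C8 expression measured by TaqMan qRT-PCR and normalized to three housekeeping genes. HepaRG cultures were treated for 48 h with an eight-point half-log series topping at 100 uM, vehicle 0.5% DMSO, duplicates; fitted both directions against DMSO.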
# [12] = read-out: CYP2C9 (gene 1559); test: LTEA_HepaRG_CYP2C9: Life Technologies and Expression Analysis (LTEA) Assay for CYP2C9 using HepaRG (AID 2283484)
# How it was run: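 CYP2C9 transcript level, quantified by TaqMan qRT-PCR against three housekeeping genes, was fitted bidirectionally relative to 0.5% DMSO. HepaRG cultures were treated 48 h, in duplicate, at eight half-log concentrations topping at 100 uM.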
# [13] = read-out: CYP2E1 (gene 1571); test: LTEA_HepaRG_CYP2E1: Life Technologies and Expression Analysis (LTEA) Assay for CYP2E1 using HepaRG (AID 2283485)
# How it was run: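 Assay uses 48 h exposure of HepaRG hepatic cells, eight concentrations to 100 uM. Expression of CYP2E1 is quantified by TaqMan qRT-PCR with ACTB, GAPDH and POLR2A normalization; curves fitted in both directions relative to vehicle.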
# [14] = read-out: CYP4A11 (gene 1579); test: LTEA_HepaRG_CYP4A11: Life Technologies and Expression Analysis (LTEA) Assay for CYP4A11 using HepaRG (AID 2283486)
# How it was run: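 HepaRG, 48 h chem exposure, 8 conc (100 uM top, half-log), 0.5% DMSO vehicle; qRT-PCR readout, housekeeping-gene normalized; bidirectional curve fit vs DMSO baseline.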
# [15] = read-out: Cytochrome P450 3A4 (Homo sapiens) (UniProt P08684); test: LTEA_HepaRG_CYP3A4: Life Technologies and Expression Analysis (LTEA) Assay for CYP3A4 using HepaRG (AID 2283487)
# How it was run: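 CYP3A4 transcript measured by TaqMan qRT-PCR and normalized to three housekeeping genes after 48 h chemical exposure of human HepaRG cells. Top concentration 100 uM, half-log steps, 0.5% DMSO vehicle; gain or loss fitted against DMSO baseline.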
# [16] = read-out: DNA damage-inducible transcript 3 (DDIT3), DDIT3 (gene 1649); test: LTEA_HepaRG_DDIT3: Life Technologies and Expression Analysis (LTEA) Assay for DNA damage-inducible transcript 3 (DDIT3) using HepaRG (AID 2283488)
# How it was run: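 Eight-point concentration-response (100 uM highest, half-log dilutions) in HepaRG, 48 h, duplicate wells. Endpoint: qRT-PCR mRNA, normalized (ACTB, GAPDH, POLR2A), bidirectional fitting with DMSO as baseline.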
# [17] = read-out: Pro-epidermal growth factor (Homo sapiens) (UniProt P01133); test: LTEA_HepaRG_EGF: Life Technologies and Expression Analysis (LTEA) Assay for Epidermal growth factor (EGF) using HepaRG (AID 2283489)
# How it was run: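 HepaRG, 48 h dosing, 100 uM top, half-log x8, 0.5% DMSO. Readout: TaqMan qRT-PCR (Fluidigm array), housekeeping-normalized. Gain or loss of signal fit vs DMSO.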
# [18] = read-out: Early growth response protein 1 (EGR1) transcription factor, EGR1 (gene 1958); test: LTEA_HepaRG_EGR1: Life Technologies and Expression Analysis (LTEA) Assay for Early growth response protein 1 (EGR1) transcription factor using HepaRG (AID 2283490)
# How it was run: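 EGR1 transcript levels quantified by qRT-PCR (Fluidigm arrays) against three housekeeping genes after 48 h chemical exposure of HepaRG cells. Eight-point half-log series topping at 100 uM, 0.5% DMSO vehicle, analyzed for gain or loss.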
# [19] = read-out: Cytochrome P450 2C19 (Homo sapiens) (UniProt P33261); test: LTEA_HepaRG_CYP2C19: Life Technologies and Expression Analysis (LTEA) Assay for CYP2C19 using HepaRG (AID 2283482)
# How it was run: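 Transcript levels of CYP2C19 were quantified by qRT-PCR after HepaRG cells were treated for 48 hours with test chemicals up to 100 uM (eight half-log concentrations, 0.5% DMSO vehicle). Gain or loss of signal was fitted relative to DMSO.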
# Apoptosis regulator Bcl-2 (Homo sapiens), sequence (P10415 whole entry, looked up): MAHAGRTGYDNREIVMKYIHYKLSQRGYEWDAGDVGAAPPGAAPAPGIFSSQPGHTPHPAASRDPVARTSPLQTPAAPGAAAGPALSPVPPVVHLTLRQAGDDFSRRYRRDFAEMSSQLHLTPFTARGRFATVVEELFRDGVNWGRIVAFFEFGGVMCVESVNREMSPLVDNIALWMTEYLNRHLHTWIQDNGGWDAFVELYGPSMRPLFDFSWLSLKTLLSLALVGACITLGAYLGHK
# Caspase-3 (Homo sapiens), sequence (P42574 whole entry, looked up): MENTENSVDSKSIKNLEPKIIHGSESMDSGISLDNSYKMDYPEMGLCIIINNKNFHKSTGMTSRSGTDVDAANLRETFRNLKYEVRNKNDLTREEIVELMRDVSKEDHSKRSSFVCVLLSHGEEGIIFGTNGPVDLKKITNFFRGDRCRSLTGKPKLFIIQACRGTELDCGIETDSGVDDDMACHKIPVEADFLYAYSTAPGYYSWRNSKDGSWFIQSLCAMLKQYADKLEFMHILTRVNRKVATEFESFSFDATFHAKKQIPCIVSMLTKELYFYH
# Cytochrome P450 3A4 (Homo sapiens), sequence (P08684 whole entry, looked up): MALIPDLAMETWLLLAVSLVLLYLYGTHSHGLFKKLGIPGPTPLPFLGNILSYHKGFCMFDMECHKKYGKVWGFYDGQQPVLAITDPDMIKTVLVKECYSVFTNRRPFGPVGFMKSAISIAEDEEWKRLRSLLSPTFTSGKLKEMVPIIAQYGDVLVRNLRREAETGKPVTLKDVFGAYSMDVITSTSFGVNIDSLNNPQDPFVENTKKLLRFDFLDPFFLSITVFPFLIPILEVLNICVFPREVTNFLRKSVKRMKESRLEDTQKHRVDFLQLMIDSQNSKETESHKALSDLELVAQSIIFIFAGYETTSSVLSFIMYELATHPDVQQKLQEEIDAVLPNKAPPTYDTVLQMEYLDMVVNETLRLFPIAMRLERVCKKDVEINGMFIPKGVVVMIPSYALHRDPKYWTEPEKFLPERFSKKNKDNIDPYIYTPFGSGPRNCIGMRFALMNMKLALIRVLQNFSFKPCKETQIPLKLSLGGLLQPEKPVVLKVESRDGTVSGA
# Cytochrome P450 2C19 (Homo sapiens), sequence (P33261 whole entry, looked up): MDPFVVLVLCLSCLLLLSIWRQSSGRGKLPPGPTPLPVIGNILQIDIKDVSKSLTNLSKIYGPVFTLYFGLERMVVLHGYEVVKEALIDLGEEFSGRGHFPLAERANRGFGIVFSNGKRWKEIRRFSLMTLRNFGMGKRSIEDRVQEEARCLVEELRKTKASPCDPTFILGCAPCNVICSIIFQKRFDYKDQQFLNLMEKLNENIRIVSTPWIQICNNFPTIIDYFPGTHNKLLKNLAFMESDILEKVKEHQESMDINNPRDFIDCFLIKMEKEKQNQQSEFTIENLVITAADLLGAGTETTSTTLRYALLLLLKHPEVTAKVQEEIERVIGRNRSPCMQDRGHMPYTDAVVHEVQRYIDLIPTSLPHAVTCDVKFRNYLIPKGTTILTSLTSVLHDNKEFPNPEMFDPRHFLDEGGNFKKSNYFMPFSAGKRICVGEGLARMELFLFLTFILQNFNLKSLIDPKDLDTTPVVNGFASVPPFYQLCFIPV
compound,measurement,setting,value
Clc1cc(Cl)c2c(c1)N=C1CCCCCN1C2,outcome,[1],inactive
same,outcome,[2],inactive
same,outcome,[3],inactive
same,outcome,[4],inactive
same,outcome,[5],inactive
same,outcome,[6],inactive
same,outcome,[7],inactive
same,AC50,[8],2.21 µM (active)
same,outcome,[9],inactive
same,AC50,[10],6.27 µM (active)
same,AC50,[11],6.18 µM (active)
same,outcome,[12],inactive
same,AC50,[13],32.1 µM (active)
same,outcome,[14],inactive
same,AC50,[15],11.1 µM (active)
same,outcome,[16],inactive
same,outcome,[17],inactive
same,outcome,[18],inactive
O=C(Nc1ccc(Cl)cc1)Nc1ccc(Cl)c(Cl)c1,AC50,[1],22.6 µM (active)
same,outcome,[2],inactive
same,AC50,[3],21.4 µM (active)
same,AC50,[4],11.9 µM (active)
same,outcome,[5],inactive
same,AC50,[6],13.3 µM (active)
same,outcome,[7],inactive
same,AC50,[8],11.8 µM (active)
same,outcome,[9],inactive
same,AC50,[10],19.2 µM (active)
same,AC50,[19],22.6 µM (active)
same,AC50,[11],87.1 µM (active)
same,AC50,[12],16.9 µM (active)
same,AC50,[13],15.8 µM (active)
same,AC50,[14],28.7 µM (active)
same,AC50,[16],26.6 µM (active)
same,AC50,[17],50 µM (active)
same,AC50,[18],12.6 µM (active)
CCCCCCCCCCCCO,outcome,[1],inactive
same,outcome,[2],inactive
same,outcome,[3],inactive
same,outcome,[4],inactive
same,outcome,[5],inactive
same,outcome,[6],inactive
same,outcome,[7],inactive
same,outcome,[8],inactive
same,outcome,[9],inactive
same,outcome,[10],inactive
same,outcome,[11],inactive
same,outcome,[12],inactive
same,outcome,[13],inactive
same,outcome,[14],inactive
same,outcome,[15],inactive
same,outcome,[16],inactive
same,outcome,[17],inactive
same,outcome,[18],inactive
